The record followed here is the supplement of paper PMC6522484.

Each structure is given as a SMILES string. ± gives the standard deviation of the averaged measurements.

For this test, the system named is SW480. Nature of the test: cell viability (CellTiter-Glo) relative to plate median (fraction of plate median); higher = more viable cells. Particulars: 5 µM; treatment time 24 h; reporter: 7TFP. In a few lines: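 Per-well firefly luciferase or CellTiterGlo luminescence, normalised to the plate median, is what is reported. It was measured in colorectal cancer cells with stable lentiviral TCF/Wnt firefly luciferase reporters after a 24 h treatment with library compounds at a final 5 µM. The mean of two independent replicates is given.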
Consider `O=c1cc(-c2ccccc2)oc2cccc(O)c12`, for which the cell viability is 1.04 ± 0.058. As for `C[C@]12CCC(=O)C=C1C=C[C@@H]1[C@@H]2CC[C@@]2(C)[C@H]1CC[C@@]21CCC(=O)O1`, the figure is 0.969 ± 0.044; as for `CCc1cnn2c(NCc3ccc[n+]([O-])c3)cc(N3CCCC[C@H]3CCO)nc12` [Dinaciclib], 1.32 ± 0.12; as for `O=C(/C=C/c1ccc(O)c(O)c1)OCCc1ccccc1`, 0.963 ± 0.023. As for `O=C(Cn1ccnc1[N+](=O)[O-])NCCO`, the figure is 0.9935 ± 0.0092.

Regarding `O=C(O)c1cc(O)c(O)c(O)c1`, the cell viability is 1 ± 0.08. Then `Cc1cc(O)c(C=O)c2c1C(=O)Oc1c(COC(=O)/C=C/C(=O)O)c(O)c(C(=O)O)c(C)c1O2`, with 0.966 ± 0.011.

The compound `CC(C)c1c(O)ccc2c1CCC1[C@@](C)(C=O)CCC[C@]21C` (stereo not given in full) had a cell viability of 0.965 ± 0.04. As for `CC(=O)OC(C)(C)[C@@H]1Cc2cc3ccc(=O)oc3cc2O1`, the figure is 1.03 ± 0.062; as for `CCOC(=O)[C@H](CCc1ccccc1)N[C@@H](C)C(=O)N1Cc2ccccc2C[C@H]1C(=O)O`, 0.952 ± 0.066; as for `COc1cc(/C=C/C(=O)O)cc(OC)c1OC`, 0.903 ± 0.056. Regarding `CC(=O)OC1CCC2(O)CC1(C)CCC1C2CC1(C)C` (stereo not given), the cell viability was 1.05.

As for `C[C@@H]1CC[C@@]2(OC1)O[C@H]1C[C@H]3[C@@H]4CC[C@H]5C[C@@H](O)CC[C@]5(C)[C@H]4CC[C@]3(C)[C@H]1[C@@H]2C`, the cell viability came out at 1.01. Then `CC(=O)OCC(=O)[C@@]1(O)CC[C@H]2[C@@H]3CCC4=CC(=O)CC[C@]4(C)[C@@]3(F)[C@@H](O)C[C@@]21C`, with 0.995 ± 0.022; and `COc1ccc2c3c1O[C@H]1C[C@@H](O)C=C[C@@]31CCN(C)C2`, with 1.03 ± 0.045. Take `CCCCC(=O)N(Cc1ccc(-c2ccccc2-c2nnn[nH]2)cc1)[C@H](C(=O)O)C(C)C`: the cell viability is 1 ± 0.054. Then `CNCC[C@H](Oc1cccc2ccccc12)c1cccs1`, with 1.05 ± 0.028. Then `CC1NC(=O)CNC1=O` (stereo not given) [cyclo(alanylglycyl)], with 0.925 ± 0.054. Then `COc1ccc(NS(=O)(=O)c2ccc(N)cc2)nn1`, with 1.02 ± 0.032; and `O=C(CCCCC(=O)Nc1c(I)cc(I)c(C(=O)O)c1I)Nc1c(I)cc(I)c(C(=O)O)c1I`, with 1.01 ± 0.03. The compound `COc1cc([S+](C)[O-])ccc1-c1nc2cccnc2[nH]1` (stereo not given) had a cell viability of 0.953 ± 0.025. Then `C/C=C/C1=CC(=O)[C@@H](O)[C@@H]1O` [Terrein], with 0.986 ± 0.011. As to `O=C1OC(=O)[C@H]2[C@@H]1[C@@H]1CC[C@H]2O1`, the cell viability is 0.949 ± 0.0085. The compound `COC(=O)c1c(OC)cc2c(c1C)Oc1c(Cl)c(OC(C)=O)c(Cl)c(C)c1C(=O)O2` registered a cell viability of 0.9875 ± 0.0064.

`Cc1cc(O)cc(C)c1Cl`: the cell viability is 0.918 ± 0.13.

On to `CC(=O)N1CCCC(N)C1=O` (stereo not given) [N-Acetyl-3-amino-2-piperidinon], for which the cell viability turned out to be 0.946 ± 0.015.

For the compound `CCc1ccc(CCOc2ccc(CC3SC(=O)NC3=O)cc2)nc1` (stereo not given), the cell viability was determined as 0.983 ± 0.096. In turn, `O=C(C=Cc1ccc(O)cc1)c1ccccc1O` returned a cell viability of 1.02 ± 0.028.

In the case of `CO/N=C(\C(=O)N[C@@H]1C(=O)N2C(C(=O)O)=C(CSc3nc(=O)c(O)nn3C)CS[C@H]12)c1csc(N)n1`, the cell viability amounted to 0.98 ± 0.071. On to `O=c1cc(-c2ccc(O)c(O)c2)oc2cc(O[C@@H]3O[C@H](CO)[C@@H](O)[C@H](O)[C@H]3O)cc(O)c12` [Luteolin-7-O-glucoside (102)], for which the cell viability is 0.95 ± 0.0028. In the case of `CCCCc1oc2ccccc2c1C(=O)c1cc(I)c(OCCN(CC)CC)c(I)c1`, the cell viability came to 0.964 ± 0.019. Then `COC(=O)N/N=C/c1c[n+]([O-])c2ccccc2[n+]1[O-]`, with 0.974 ± 0.021. On to `COc1ccc2c(c1)[C@@]1(C)CC[C@@H](O)C[C@@H]1CC2` [12-METHOXY-4,4-BISNOR-5alpha-8,11,13-PODOCARPATRIEN-3-OL], for which the cell viability came out at 0.984 ± 0.037.

`CN1CC(=O)N2[C@H](c3ccc4c(c3)OCO4)c3[nH]c4ccccc4c3C[C@@H]2C1=O` returned a cell viability of 0.995 ± 0.021. As for `N[C@@H](Cc1c[nH]c2ccccc12)C(=O)O`, the figure is 1.03 ± 0.014; as for `CCOC(=O)[C@H](CCc1ccccc1)N[C@@H](C)C(=O)N1[C@H](C(=O)O)C[C@@H]2CCC[C@@H]21`, 1.1 ± 0.042.

The compound `CC(C)CC(NC(=O)OCC1c2ccccc2-c2ccccc21)C(=O)O` (stereo in doubt) came in with a cell viability of 1.01 ± 0.021. As to `O=c1c(O)cc([C@H]2Oc3cc(O)cc(O)c3C[C@H]2O)cc2c([C@H]3Oc4cc(O)cc(O)c4C[C@H]3O)cc(O)c(O)c12`, the cell viability was 0.966 ± 0.02.

`O=C(O)c1c2ccccc2cc2ccccc12`: the cell viability amounted to 1.01 ± 0.052.

Regarding `COc1ccc(-c2cc(=O)c3c(OC)c(OC)c(OC)c(OC)c3o2)cc1OC`, the cell viability was found to be 1.04 ± 0.067.
